Laboratory results from PubChem BioAssay (NCI).
This is part of a sample that, as a whole, favours compounds with a hit. Of some 83,000 tested, about 20% had one in any assay.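 Note: values are percent growth. 100 is the growth of untreated cells, values between 100 and 0 indicate rising inhibition; between -100 and 0 indicates cell death.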 Values without a mark were called inactive. Activity calls are given as the source filed them. The calls were made as follows: active = growth percent below 10; inactive = the rest.

Assays:
Experiment in all cases: NCI-60 one-dose screen, 48 h (100 = growth as untreated, 0 = no growth, -100 = all killed)
Conditions in all cases: 10 µM unless noted
[1] = tested on: NCI-H23 lung
[2] = tested on: NCI-H322M lung
[3] = tested on: HOP-62 NSCLC
[4] = tested on: NCI-H460 lung
[5] = tested on: HOP-92 NSCLC
[6] = tested on: NCI-H522 lung
[7] = tested on: A549/ATCC NSCLC
[8] = tested on: 786-0 renal
[9] = tested on: COLO 205 colon
[10] = tested on: DU-145 prostate
[11] = tested on: K-562 leukemia
[12] = tested on: MALME-3M melanoma
[13] = tested on: MDA-MB-231 breast
[14] = tested on: RXF 393 renal
[15] = tested on: SF-268 CNS
[16] = tested on: SF-295 CNS
[17] = tested on: SF-539 CNS
[18] = tested on: UACC-257 melanoma
[19] = tested on: M14 melanoma

Compound | growth [1] | growth [2] | growth [3] | growth [4] | growth [5] | growth [6] | growth [7] | growth [8] | growth [9] | growth [10] | growth [11] | growth [12] | growth [13] | growth [14] | growth [15] | growth [16] | growth [17] | growth [18] | growth [19]
CC(=O)Oc1ccccc1C(=O)NCCC[Se]C#N | -13.8% (active) | 2.65% (active) | -38.8% (active) | 1.89% (active) | -18.5% (active) | 65.2% | 28.2% | 104% | 112% | -32.9% (active) | 30.2% | -24.5% (active) | -38.5% (active) | -7.78% (active) | -22.3% (active) | -15.7% (active) | -72.1% (active) | 42.1% | -13.1% (active)
CC12CCC3C(CCC4=CC(=O)CCC43CF)C1CCC2=O (stereo not given) | 106% | 102% | 124% | 109% | 114% | 87.3% | 99.3% | 106% | 135% | 116% | 93.5% | 94.2% | 118% | 67.7% | 110% | 106% | 106% | 97% | 103%
Cc1cc(N(CCCl)CCCl)ccc1/C=N\NC(=O)c1ccncc1 | 87.8% | 113% | 79.4% | 25.9% | 97% | 101% | 78.4% | 82.5% | 98% | 82.4% | 85.2% |  | 96.4% | 91.7% | 70.7% | 56.2% | 60.3% | 79.8% | 90.4%
C[C@]12CC[C@@H]3c4ccc(Oc5nc(N6CC6)nc(N6CC6)n5)cc4CC[C@H]3[C@@H]1CCC2=O | 31.6% | 44.2% | 11.7% | -33.8% (active) | 104% | 31.5% | 24.9% | 32.4% | 32.5% | 7.1% (active) | 18% | 65.4% | 74.5% | -6.13% (active) | 29.9% |  | 21.6% | 65.5% | 44.7%
c1ccc(Nc2nc(-c3ccccc3)c[se]2)cc1 | 87.2% | 69.8% | 69.8% | 100% | 59.8% | 68.6% | 87.5% | 93% | 104% | 98.4% | 80.1% | 78.6% | 64.3% |  | 95.7% | 93% | 93.7% | 98.6% | 87.3%
O=C(CCCC1CCCCC1)OCC(Cl)(Cl)Cl | 94.3% | 104% | 98.7% | 101% | 77.5% |  | 107% | 102% | 101% | 105% | 99.8% | 102% | 116% | 114% | 97.1% | 102% | 104% | 109% | 105%
C[CH2][Sn]([Cl])([Cl])[CH2]C.Oc1ccccc1C=NCCN=Cc1ccccc1O | 103% | 101% | 99.2% | 107% | 95.2% |  | 96% | 116% | 116% | 111% | 84.2% | 95.6% | 107% | 118% | 106% |  | 87.9% | 94.1% | 112%
CC(=O)[O][Hg][O]C(C)=O | 98.4% | 89.6% | 100% | 101% | 142% | -73.9% (active) | 103% | 103% | 88.5% | 94.8% | 29.7% | 54.3% | 110% | 98.2% | 96.6% | 90.3% | 108% | 90.8% | 88.3%
CCNc1nc(Cl)nc(NCC)n1 | 111% | 100% | 93% | 102% | 65.1% | 105% | 85.7% | 108% | 102% | 123% | 35.1% | 133% | 104% |  | 102% | 84.1% | 97.2% | 89% | 101%
Cn1cc(-c2csc(-c3cn(CCN4CCOCC4)c4ccc(F)cc34)n2)c2cccnc21 | 22.5% | 73.3% | 8.52% (active) | 44.6% | 27.2% | -0.645% (active) | 22.5% | 56.3% | 15.9% | 40.1% | 9.34% (active) | 53% | 35.1% | 71% | 41.7% | 29.2% | 61.5% | 71% | 8.08% (active)
O=C(c1cccc(O)c1O)c1cn(Cc2ccc(F)cc2)c2cccc(O)c12 | 47.8% | 37.9% | 31% | 11.4% | -9.9% (active) | -36.5% (active) | 30.5% | 31.2% | 50.3% | 36.2% | 22.1% | 58.9% | 39.1% | 70% | 26.3% | 41.9% | 13.8% | 34.4% | -64.3% (active)
COc1cc([C@@H]2c3cc4c(cc3[C@H](OC(C)=O)[C@H]3COC(=O)[C@H]23)OCO4)cc(OC)c1OC | 25% | 42.7% | 37.8% | 9.09% (active) | 32.8% | -4.13% (active) | 19.5% | 20.5% | -27.9% (active) | 1.84% (active) | 9.74% (active) | 68.9% | 23.7% | 54.9% | 37% | 10.6% | -11% (active) | 75.9% | 6.87% (active)
O=C(Nc1ccc([As]=[As]c2ccc(NC(=O)c3ccccc3)cc2)cc1)c1ccccc1 (stereo not given) | -71.3% (active) | -76.8% (active) | -96.7% (active) | -30.5% (active) | -93.1% (active) | -75.9% (active) | -63.2% (active) | -94.3% (active) | -83.4% (active) | -96% (active) | -16.8% (active) | -80.5% (active) |  | -97.8% (active) | -91.4% (active) | -52.7% (active) | -90.9% (active) | -87% (active) | -89% (active)
CCC[CH2][Sn]([CH2]CCC)([CH2]CCC)[O]c1ccc(Cl)cc1Cl | -87.2% (active) | -80.1% (active) | -91.7% (active) | -84.8% (active) | -84.9% (active) | -90.1% (active) | -82% (active) | -93.8% (active) | -75.2% (active) | -99.4% (active) | -65% (active) | -61.5% (active) | -78.2% (active) | -96.2% (active) | -91% (active) | -37% (active) | -83.4% (active) | -88.8% (active) | -83.9% (active)
[Cl][Hg][n]1c(-c2ccco2)nc2ccccc21 | 99% | 98.8% | 115% | 96.4% | 116% | 85.7% | 100% | 107% | 121% | 97.3% | 78.8% | 119% | 100% | 104% | 105% | 106% | 99.3% | 103% | 86.1%
COC(=O)[C@@H](C)C[C@H](Cc1ccccc1)NC(=O)c1csc([C@@H](C[C@H](C(C)C)N(C)C(=O)[C@@H](NC(=O)CN(C)C)C2CC2)OC(C)=O)n1 | 25% | 47.7% | 19.1% | 10.3% | 26.4% | -44.7% (active) | 13.5% | 21% | -72.8% (active) | 3.44% (active) | 9.12% (active) | 69.8% | 24.2% | 37.6% | 33.3% | 13.5% | 0.502% (active) | 60.3% | 13%
C=CC[n+]1ccc(-c2cc[n+](CC=C)cc2)cc1 | 78.8% | 95.7% | 83.7% | 91.9% | 111% | 19.7% | 71.9% | 109% | 9.91% (active) | 107% | 99.4% | 34.1% | 120% | 99.8% | 102% | 101% | 101% | 96.9% | 109%
